# DT40 TDP1 no CPT – qHTS for Inhibitors of human tyrosyl-DNA phosphodiesterase 1 (TDP1): qHTS in cells in absence of CPT | Potency, µM (series often up to 46.2 µM), for inactives: at the top dose activity change, negative = growth inhibition, hits mostly inhibitors | AID 686978, 2013 | hit rate 15% among 420,000 | DT40 Tdp1-/- hTDP1 cells, no CPT, ATP luminescence, 48 h; also: nearly all actives have a fitted effect of over 55% in size
#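 No-CPT arm: Tdp1-/-;hTDP1 DT40 cells (400/well) plus compounds, incubated ≥48 hr at 37 °C. Readout CellTiter-Glo luminescence.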
# DT40 TDP1 CPT – qHTS for Inhibitors of human tyrosyl-DNA phosphodiesterase 1 (TDP1): qHTS in cells in presence of CPT | chicken DT40 Tdp1-/-;hTDP1 cells + 20 nM CPT, ATP luminescence, 48 h | Potency, µM (highest dose often 46.2 µM), without a hit: at the top dose activity change, negative = growth inhibition, actives largely listed as inhibitors | hit rate 12% among 420,000 | AID 686979, 2013; also: nearly all actives have a fitted effect of over 55% in size
#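 Cell growth measured by CellTiter-Glo luminescence after a minimum 48 h, 37 C compound exposure with 20 nM CPT in Tdp1-knockout DT40 cells stably expressing hTDP1, seeded 400/well; qHTS titration format.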
# TDP1 block – qHTS Assay for Inhibitors of Tyrosyl-DNA Phosphodiesterase (TDP1). Tyrosyl-DNA phosphodiesterase 1 (Homo sapiens), Q9NUW8. recombinant TDP1, AlphaScreen DNA substrate cleavage. Potency, µM (highest dose often 130 µM), for inactives: at the top dose activity change, negative = inhibition, actives largely listed as inhibitors. hit rate 0.28% among 350,000. AID 485290, 2010; also: nearly all actives have a fitted effect of over 40% in size
#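 Tdp1 1 nM final; 15 min RT w/ cpd; substrate 15 nM, 5 min; beads 10 ug/ml, 10 min; AlphaScreen read. Neg ctrl: no enzyme.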
# VDR inhibitor – Inhibitors of the vitamin D receptor (VDR): qHTS; Vitamin D3 receptor (Homo sapiens), P11473; VDR-SRC2-3 peptide fluorescence polarization, 2 h; Potency, µM, for the others: max response, negative = inhibition, most hits filed as inhibitors; hit rate 0.93% among 400,000; AID 504847, 2011
# Target sequence (P11473 whole entry, looked up): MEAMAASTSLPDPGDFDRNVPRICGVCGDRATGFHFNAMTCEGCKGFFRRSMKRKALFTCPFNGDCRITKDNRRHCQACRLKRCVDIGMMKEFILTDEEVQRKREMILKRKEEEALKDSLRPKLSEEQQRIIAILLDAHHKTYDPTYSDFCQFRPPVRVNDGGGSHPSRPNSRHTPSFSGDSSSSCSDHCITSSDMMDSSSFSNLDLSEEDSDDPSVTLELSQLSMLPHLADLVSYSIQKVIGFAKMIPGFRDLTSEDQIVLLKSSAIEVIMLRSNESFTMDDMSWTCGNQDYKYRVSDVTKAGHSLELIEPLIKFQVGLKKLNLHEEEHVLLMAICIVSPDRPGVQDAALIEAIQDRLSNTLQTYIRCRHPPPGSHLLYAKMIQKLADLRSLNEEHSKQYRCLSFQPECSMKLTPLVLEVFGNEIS
#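 After 23 nl compound addition and a short centrifugation, plates sat for 2 hours at ambient temperature; polarization of fluorescence then indicated loss of VDR binding to peptide SRC2-3.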
# PLK1 PBD inh – qHTS for Inhibitors of PLK1-PDB (polo-like kinase 1 - polo-box domain): Primary Screen; Serine/threonine-protein kinase PLK1 (Homo sapiens), P53350; Plk1 PBD binding of FITC phosphopeptide, fluorescence polarization; Potency, µM, for inactives: max response, negative = inhibition, most hits filed as inhibitors; hit rate 2.8% among 360,000; AID 720504, 2013; also: series mostly up to about 57 µM; nearly all actives have a fitted effect of over 65% in size
# KAT2A inh – qHTS Assay for Inhibitors of GCN5L2. GCN5L2 HAT assay, ThioGlo1 CoA-SH fluorescence. Potency, µM (top dose mostly 58.9 µM), for inactives: at the highest dose activity change, negative = inhibition, most hits filed as inhibitors. hit rate 0.21% among 390,000. AID 504327, 2011
#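 GCN5L2 (20nM final) in 50mM HEPES, 0.1mM EDTA pH 7.5, 0.01% Tween-20 was preincubated 15 min at room temperature with compound, then given ThioGlo1 (50uM), H3(1-25) peptide (75uM) and acetyl-CoA (70uM); CoA-thiol fluorescence (Ex340/Em540) was read at 0 and 20 min.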
# Active calls of the source: *; ? = inconclusive; . = no result shown; [ ] = another dose, or the depositor's remark. The list is not random: actives were taken first. Their share in the collection is about 18%. Calls follow the shape of the dose curve; as a rule, active = well fitted curve in the direction sought with a large enough effect; inconclusive = small, poorly fitted or top-dose-only effect, or another doubt; inactive = no such curve, though single readings can be large; an effect the other way counts as inactive or inconclusive. % is scaled to controls: 0 for no effect and ±100 for the full control effect; potency is read from the fitted curve at half-maximal effect.
SMILES,DT40 TDP1 no CPT,DT40 TDP1 CPT,TDP1 block,VDR inhibitor,PLK1 PBD inh,KAT2A inh
COc1cccc(CN2CCC(C(=O)N3CCN(c4ccccc4F)CC3)CC2)c1OC,-11.6%,-18.4%,-1.3%,0.8%,-1.0%,2.9%
CC/C(=N/OC(=O)c1cccc(C)c1)C(=O)c1cccs1,8.2%,-2.1%,-2.5%,7.1%,-9.1%,-15.0%
O=C(c1cc(COc2ccc(F)cc2Cl)on1)N1CCc2sccc2C1,3.6%,?,-5.9%,13.6%,0.8%,-15.2%
Cc1cccc(NC(=O)CSc2nnc(NC(=O)CN3CCCCC3)s2)c1,.,.,-0.6%,.,.,-2.1%
Cc1ccc(SCCCn2cncn2)cc1,-15.3%,-6.1%,2.3%,-18.8%,?,-0.9%
CC(C)C[C@@H](CN1CCCC1CN1C(=S)NC[C@@H]1Cc1ccc(O)cc1)N1C[C@H](Cc2ccc(O)cc2)N(CCc2ccccc2)C1=S (some centres not stated),7.31µM*,13µM*,.,-12.3%,-6.9%,.
O=C(Nc1nnc(C2CC2)o1)c1ccc(S(=O)(=O)N2CCCc3ccccc32)cc1,?,4.61µM*,9.8%,-19.4%,-7.9%,-11.9%
COc1ccc(CNC(=O)c2ccc3c(c2)nc2n3CCCCC2)c(OC)c1,-18.8%,5.5%,2.7%,-4.1%,.,-6.8%
CCCCCC(=O)N1CCN(c2ccc(C(C)=O)cc2F)CC1,20.6µM*,14.6µM*,-2.6%,-6.3%,0.3%,2.1%
COc1ccc(NC(=O)CCS(=O)(=O)c2ccc3nc(C)sc3c2)cc1OC,-15.6%,10.6%,.,16.2%,-6.5%,-7.9%
CN(C)CCCN(C(=O)c1ccc2c(c1)CCCC2)c1nc2cc3c(cc2s1)OCO3,?,?,8.9%,-6.2%,-9.0%,-3.0%
CCN(CC)CCCNC1=C(Cl)C(=O)c2ccccc2C1=O,4.11µM*,3.26µM*,.,10.5%,-6.2%,-3.2%
OC(c1ccc(F)c(F)c1)c1nc(-c2cncnc2)cs1 (configuration not stated),?,-20.7%,.,.,2.8%,.
COc1ccc(CCNC(=O)CCc2c(C)nc3nc(C)nn3c2C)cc1OC,16.7%,7.1%,4.6%,0.0%,.,-2.9%
CCOC(=O)C1CCCN(C(=O)c2ccc(-c3ccccc3)cc2)CC1 (configuration not stated),?,16.4µM*,.,.,-5.8%,.
Cc1c(Cl)cccc1NS(=O)(=O)c1ccc(NS(=O)(=O)c2ccc3c(c2)OCCO3)cc1,-22.3%,5.8%,.,2.6%,.,-2.2%
Cc1cc(SCC(=O)NCC2CCCO2)nc2ccccc12 (configuration not stated),2.0%,3.1%,2.1%,-6.2%,-0.3%,-1.1%
Cc1cccc(NS(=O)(=O)c2ccc3[nH]c4c(c3c2)CCCCCC4)c1,?,18.4µM*,8.8%,6.1%,.,-4.3%
COc1cccc(-c2cc(NC=O)c3ncc(-c4ccc(OC)c(OC)c4)n3c2)c1,4.11µM*,5.17µM*,.,.,-10.9%,.
CCOC(=O)N1CCN(C(=O)CSCC(=O)Nc2nc(-c3ccc(Cl)s3)cs2)CC1,18.4µM*,14.6µM*,1.2%,-4.5%,-17.6%,-4.5%
COc1ccc(Cc2c(C3CCCCC3)nc3cc(C)c(Br)c(C)n23)c(C)c1,?,-5.0%,.,.,3.9%,.
COC(=O)c1ccccc1CSc1nsc(C)c1C#N,3.3%,-4.9%,.,-24.5%,13.4µM*,-0.9%
COc1ccc(-c2cc3nc(NCCN4CCCC4)n(C)c(=O)c3s2)cc1OC,18.4µM*,?,.,.,-7.8%,.
CC(C)CC(=O)NC1(C(F)(F)F)C(=O)Nc2c1c(=O)[nH]c(=O)n2-c1ccccc1 (configuration not stated),.,.,0.0%,-10.6%,.,2.2%
Cn1c(NCCN2CCCC2)nc2cc(-c3ccsc3)sc2c1=O,14.6µM*,20.6µM*,.,.,-10.0%,.

# Screening data (PubChem BioAssay)
